These results are taken from PubChem BioAssay AID455 (Sanford-Burnham Center for Chemical Genomics, 2006).

Out of some 10,000 compounds screened, about 20 (0.2%) were called active. This is one part of a sample in which actives are shown more often than they occur.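 How the source made its calls: active means a compound raising TNF-alpha-driven VCAM-1 surface staining, with its hit status upheld on visual or statistical review; inactive means the rest, including hits rejected on review.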

The assay in a line: boosters of cytokine-driven VCAM-1 levels – cell-based, plate reader, pooled HUVEC, TNFa stimulus (AID 455).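 On augmentation: 0% = TNFa plus DMSO wells and 100% = a visually confirmed top hit.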 Particulars: HUVEC TNFa-induced VCAM-1 immunofluorescence; stronger effect = higher value, 100% set by best visually verified hit,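 tested at 5 µM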.
On to `Cc1ccc(C)c(N2CCN(C(=O)c3ccc(CS(=O)(=O)c4ccccc4C)o3)CC2)c1`, for which the augmentation result was “inactive”.
With `c1ccc(Cn2nnnc2C(c2cccs2)N2CCSCC2)cc1` (stereo unspecified) the entry was “inactive”; with `CCOC(=O)C1C2C=CC3(CN(Cc4ccco4)C(=O)C13)O2` (stereo unspecified), “inactive”; with `CCN1CCN(c2nc(C)nc3c2sc(=S)n3C)CC1`, “inactive”.
With `CCCCN(CCCC)C(=O)CN(C)S(=O)(=O)c1ccc2c(c1)n(C)c(=O)c(=O)n2C`, the augmentation result is “inactive”.
With `O=C(Nc1cccc2ncccc12)c1ccc2c(c1)OCCO2` the figure was 81% (active); with `c1cncc(-c2nc3c4ccccc4nc(N4CCC(N5CCCCC5)CC4)n3n2)c1`, “inactive”; with `CC1/C(=N/O)C(CN(C)C)C2CC1C2(C)C` (stereo unspecified), “inactive”.
The value for `O=C(Nc1cccc(F)c1)c1ccc2c(c1)OCO2` was “inactive”; that for `O=c1c2[nH]c3ccccc3c2ncn1CCCn1ccnc1` was “inactive”; that for `CC(=O)c1ccccc1Oc1nc(CN2CCOCC2)nc2scc(-c3cccs3)c12` was “inactive”.
The value for `Cc1ccn2cc(CCNC(=O)CC(C)(C)C)nc2c1` was “inactive”; that for `Oc1cccc(C=NCc2ccccc2)c1O` was 61.8% (active); that for `Cc1nc2cc(NC(=O)N3c4ccccc4CC3C)ccc2o1` (stereo unspecified) was “inactive”.
As to `CC1=C(C(=O)OC2CCCC2)C(c2ccc(C)o2)C2=C(CC(c3cccs3)CC2=O)N1` (stereo unspecified), the augmentation result is “inactive”.
With `CC(C)n1nc(C(=O)Nc2nc3ccc(S(C)(=O)=O)cc3s2)c2ccccc2c1=O` the entry was “inactive”.
The value for `Cc1ccc(O)c(-c2cc3ccccc3[nH]2)c1` was “inactive”; that for `Cc1ccc(Br)cc1S(=O)(=O)N1CCN(c2ccccc2)CC1` was “inactive”; that for `S=C(c1ccc(N2CCOCC2)cc1)N1CCCCC1` was “inactive”.
With `CCCCSc1nnc([C@H](C)NC(=O)OC(C)(C)C)o1` the entry was “inactive”; with `COc1cc2[nH]c(=O)c(C(=O)NCCCN3CCCCC3)c(O)c2cc1OC`, “inactive”.
As for `CC(C)NC(=O)CSc1nc2ccccc2n1-c1ccccc1`, the augmentation result is “inactive”.
With `CCN1C(=O)c2cccc3c(NC(=O)c4ccc5c(c4)OCCO5)ccc1c23` the entry was “inactive”; with `O=C(CCN1C(=O)COc2ccccc21)NCCN1CCN(c2cccc(Cl)c2)CC1`, “inactive”; with `Cn1c(=O)cc(SCC(=O)NCc2cccnc2)c2ccccc21`, “inactive”.
The value for `Cc1cc(NC(=O)CCCN2C(=O)c3cccnc3C2=O)no1` was 50.9% (active).
For the molecule `CCOC(=O)N1CCN(C(=O)Cn2ncn3nc(-c4cccs4)cc3c2=O)CC1`, the augmentation entry was “inactive”.
With `Cc1ccc2cc3cc(C(=O)NCCN4CCOCC4)oc3nc2c1` the entry was “inactive”.
The value for `O=C(CSc1nnc2scc(-c3ccccc3)n12)N1CCN(Cc2ccccc2)CC1` was “inactive”; that for `CCCCn1c(SCc2cccnc2)nc2c1c(=O)n(C)c(=O)n2C` was “inactive”.
With `c1ccc2c3nnc4n(c-3nc2c1)CCCS4` the entry was “inactive”; with `COc1ccccc1NC(=O)NC(N)=O`, “inactive”.
Regarding `COc1ccc(S(=O)(=O)Nc2ccc(F)c(Cl)c2)cc1OC`, the augmentation is 70.4% (active).
The value for `COc1ccc(CCN2C(=O)CC(N3CCN(S(=O)(=O)c4ccccc4)CC3)C2=O)cc1` (stereo unspecified) was “inactive”.
The value for `CC(C)(C)c1ccc(OCC(=O)O)cc1` was “inactive”.
The value for `CC1(C)Cc2ccccc2C(N)=C1C#N` was “inactive”; that for `COCCn1c(-c2ccc(OC)c(OC)c2)nc2ccccc21` was 100% (active).
Turning to `CCN(CC)CCCNS(=O)(=O)c1ccc(OC)cc1`, the augmentation entry was “inactive”.
With `CCCC(=O)Nc1cc(C)c(NC(=O)c2ccccn2)cn1` the entry was “inactive”; with `O=c1oc2c3c4c(cc2cc1-c1nc2ccccc2[nH]1)CCCN4CCC3`, 100% (active).
With `CN(C)c1cccc(C(=O)OCC(=O)NCc2ccco2)c1` the entry was “inactive”.
Consider `CCOC(=O)C1CN(S(=O)(=O)c2ccc(C)cc2)CCN1S(=O)(=O)c1ccc(C)cc1` (stereo unspecified), for which the augmentation entry is “inactive”.
With `COCCn1c(CN2CCN(c3cccc(Cl)c3)CC2)nc2c1c(=O)n(C)c(=O)n2C` the entry was “inactive”.
As to `COC(=O)c1ccc(CSc2nc(-c3ccc(OC)cc3)nc3c2c(=O)n(C)c(=O)n3C)o1`, the augmentation result was “inactive”.
The value for `COc1ccc(N2CCN(CCNS(=O)(=O)c3cccc4nsnc34)CC2)cc1` was “inactive”.
Take `Cc1cccc(C(=O)N2CCN(C(=O)c3cccc(C)c3)C(C)C2)c1` (stereo unspecified): the augmentation entry was “inactive”.
For the molecule `CCOC(=O)CSc1nnc(CNC(=O)c2ccc(S(=O)(=O)N3CCCC3)cc2)n1C`, the augmentation entry was “inactive”.
The value for `O=C(Nc1nc(-c2ccc(S(=O)(=O)N3CCCCCC3)cc2)cs1)c1cccs1` was “inactive”.
With `CCOc1cc(C2NC(=O)N(C)C(C)=C2C(=O)OC)cc(Br)c1O` (stereo unspecified) the entry was “inactive”; with `O=C(c1ccc(S(=O)(=O)N2CCOCC2)cc1)N(c1ccc(F)cc1)C1C=CS(=O)(=O)C1` (stereo unspecified), “inactive”; with `CCCC(=O)NCCc1cc2c(C)ccc(C)c2[nH]c1=O`, “inactive”.
The value for `CC(=O)Nc1ccc(N2CCN(Cc3ccccc3F)CC2)cc1` was “inactive”; that for `COc1ccccc1C(O)P(=O)(OC(C)C)c1ccc(N(C)C)cc1` (stereo unspecified) was “inactive”; that for `COc1ccc(-c2noc(CN3CCC(Cc4ccccc4)CC3)n2)cc1` was 30.2% (inactive).
In the case of `O=C1CCCN1CCCNc1ncnc2c1[nH]c1ccc(Cl)cc12`, the augmentation result is “inactive”.
`COc1cccc(NC(=O)CSc2nnc(-c3cccs3)n2C)c1`: the augmentation entry was “inactive”.
With `O=C(Nc1ccc2nc(-c3cccs3)[nH]c2c1)c1ccco1` the figure was 72.4% (active); with `CCCCOc1ccc(CSc2n[nH]c(C)n2)cc1`, “inactive”.
The value for `O=C(NCCN1CCOCC1)NC1(C(F)(F)F)Oc2ccc(Cl)cc2O1` (stereo unspecified) was “inactive”.
With `CN(Cc1ccccc1)S(=O)(=O)c1ccc(S(=O)(=O)N2CCN(CCC#N)CC2)cc1` the entry was “inactive”; with `CCCc1[nH]nc2c1C(c1cccc(OC(=O)c3ccco3)c1)C(C#N)=C(N)O2` (stereo unspecified), “inactive”.
For `O=c1cc(NCc2ccccc2)nc2n1CCCS2`, the augmentation result was “inactive”.
With `CCN(CC)c1ccc2cc(-c3nc4ccccc4[nH]3)c(=O)oc2c1` the figure was 100% (active).
With `CCOC(=O)c1[nH]c(C)c(C(=O)Nc2ccc(Cl)cc2)c1C` the entry was “inactive”; with `CN(CCNC(=O)c1ccc(N2CCCC2=O)cc1)CCc1ccccc1`, “inactive”; with `O=C(CCSc1nc(-c2ccco2)cc(C(F)(F)F)n1)NCCc1ccccc1`, “inactive”.
With `CCC(=O)N1CCc2cc(S(=O)(=O)CCC(=O)Nc3ccc(C)c(F)c3)ccc21` the entry was “inactive”; with `CC(=O)c1ccccc1NS(=O)(=O)c1c(C)nn(-c2ccccc2)c1C`, “inactive”; with `Cc1cc(C)c2c(n1)nn1c(C3CC3)cc(C(F)(F)F)nc21`, “inactive”.
With `c1coc(Cn2nnnc2CN2CCN(C3CCCC3)CC2)c1`, the augmentation entry is “inactive”.
As to `COc1ccc(S(=O)(=O)NCCCN2CCOCC2)c2ccccc12`, the augmentation entry was “inactive”.
With `CN(C)c1ccc(/C=C/c2ccncc2)cc1` the figure was 42.9% (active); with `CCOc1ccccc1N1C(=O)CC(Sc2ncccc2C(=O)O)C1=O` (stereo unspecified), “inactive”.
With `CCCCNC(=O)Cn1c(=O)n(C)c2ccccc21` the entry was “inactive”; with `Cc1nnc(NC(=O)CSc2nc3c(c(=O)n2C)SC(C)C3)s1` (stereo unspecified), “inactive”.
The value for `C=CCSc1n[nH]c(-c2ccc(OC)cc2)n1` was “inactive”.
For the molecule `O=c1c2[nH]c3ccc(Cl)cc3c2ncn1Cc1ccccn1`, the augmentation is 100% (active).
For `CN(C)c1ccc(CNn2cnnc2)cc1`, the augmentation result was “inactive”.
With `COc1ccc(S(=O)(=O)Nc2ccc(F)c(F)c2)cc1Cl` the entry was “inactive”; with `COc1ccc(Cn2c(CCCO)nc3ccccc32)cc1OC`, “inactive”.
With `CCOc1ccccc1C(=O)Nc1nnc(CC)s1` the entry was “inactive”; with `COC(=O)c1ccc(CNC(=O)CSc2nc3sc(C)c(C)c3c(=O)n2C)o1`, “inactive”.
As for `CCOC(=O)C1=C(C)NC(=O)NC1c1ccc(OCCO)c(OC)c1` (stereo unspecified), the augmentation result is “inactive”.
With `CC(O)c1nc2ccccc2n1C1CCCCC1` (stereo unspecified) the entry was “inactive”; with `FC(F)Sc1nnc(-c2cccs2)n1-c1ccccc1`, “inactive”.
Regarding `COC(=O)c1ccc2c(c1)C(=O)N(C1CCCCC1)C2=O`, the augmentation result was “inactive”.
The value for `CCOC(=O)c1[nH]c2ccccc2c1NC(=O)C(CC)CC` was “inactive”; that for `O=C(CSc1nnnn1-c1ccccc1)Nc1ccc(Cl)cc1` was “inactive”.
The value for `COc1ccc(CN2C(=O)c3ccccc3C2C(=O)NC2CCCC2)c(OC)c1` (stereo unspecified) was “inactive”.
`O=C(O)CCC(=O)c1c[nH]c2ccccc12`: the augmentation entry is “inactive”.
With `CCC(C)(C)n1nnnc1C(c1ccc(OC)c(OC)c1)N1CCN(c2ccc(F)cc2)CC1` (stereo unspecified) the entry was “inactive”; with `Cc1ccc2[nH]c(=O)c(C(c3nnnn3CCc3ccccc3)N3CCOCC3)cc2c1` (stereo unspecified), “inactive”; with `COC(=O)Cc1c(C)c2ccc(OCC(=O)N3CCOCC3)cc2oc1=O`, “inactive”.
With `c1ccc2nc(-c3nc4ccccc4[nH]3)ccc2c1` the entry was “inactive”; with `CCCCC(NS(=O)(=O)c1ccc(OC)cc1)C(=O)O` (stereo unspecified), 66.3% (active).
Regarding `CCOc1ccc(OCC)c(NC(=O)CCCN2C(=O)c3cccnc3C2=O)c1`, the augmentation result is “inactive”.
With `Cc1c(Cl)cccc1N1C(=O)c2ccccc2C1=O`, the augmentation result was “inactive”.
As to `CCc1ccccc1NC(=O)C(CC)Sc1nc2cc3c(cc2c(=O)n1Cc1ccco1)OCO3` (stereo unspecified), the augmentation entry is “inactive”.
With `CSc1nc2c(ccc3ccccc32)o1` the entry was “inactive”; with `Cc1nc2cc(-n3ccc(=O)cc3)ccc2n1-c1ccccc1`, “inactive”.
As for `CCOc1cc(N2CCOCC2)c(OCC)cc1NC(=O)CSc1cccc[n+]1[O-]`, the augmentation entry was “inactive”.
The value for `CCOC(=O)C1=C(c2ccccc2)NC(=O)NC1c1ccc(N(C)C)cc1` (stereo unspecified) was 63.8% (active); that for `c1ccc(CN2C3=NCCCN3c3ccccc32)cc1` was “inactive”; that for `N#CCCNCC1(c2ccccc2)CCCC1` was “inactive”.
With `COc1cccc(C2C(C(=O)c3cccs3)=C(O)C(=O)N2CCCn2ccnc2)c1OC` (stereo unspecified) the entry was “inactive”.
With `Cc1csc(NC(=O)c2ccccc2C(=O)O)n1` the entry was “inactive”.
